According to the supplement of paper PMC10849652:
About 7,900 targets were measured; listed, in parts, are those with a hit and a random draw of the rest. About 0.6% of all pairs of compound and target were hits.

Experiments:
Assay in all cases: log2 fold change, soluble protein after heating vs DMSO (PISA); higher = thermal stabilisation; K562 cells, 10 uM, 30 min; active = over 0.2 and 3.5 SD of the protein, either way, in both replicates (recomputed)
[1] = compound: CC[C@@H]1C(=O)N(C)c2cnc(Nc3ccc(C(=O)NC4CCN(C)CC4)cc3OC)nc2N1C1CCCC1
In short: (§1)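 K562 cells at 2×10^6 cells/mL were treated for 30 min with 10 μM compound, and aliquots were heated for 3 min over 48°C-58°C before pooling. Extraction used PBS with 0.5% NP-40 at 4°C, and soluble protein was the supernatant after 21,000xg for 90 min, measured by TMTpro 16plex LC-MS/MS with channel sums equalised. Thermal stability values, relative to control samples and from duplicates, are log2 fold changes.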

volasertib = compound: CC[C@@H]1C(=O)N(C)c2cnc(Nc3ccc(C(=O)N[C@H]4CC[C@H](N5CCN(CC6CC6)CC5)CC4)cc3OC)nc2N1C(C)C [volasertib]
In short: as §1

[2] = compound: CC[C@H](C)N1C=C(C2=C(C=C(C=C21)C3=CN=C(C=C3)N4CCNCC4)C(=O)NCC5=C(C=C(NC5=O)C)C)C
In short: as §1

epoxomicin = compound: CC[C@H](C)[C@@H](C(=O)N[C@@H]([C@@H](C)O)C(=O)N[C@@H](CC(C)C)C(=O)[C@]1(CO1)C)NC(=O)[C@H]([C@@H](C)CC)N(C)C(=O)C [epoxomicin]
In short: as §1

[3] = compound: CCn1c(C(=O)N(C2CC2)C2CC2)cc2c3c(ncn3C)c(Nc3cc(C)n(C)n3)nc21
In short: as §1

[4] = compound: CCn1cc(-c2ccnc3[nH]c(-c4cccc(CN(C)C)c4)cc23)c(-c2ccc(NC(=O)N(C)C)cc2)n1
In short: as §1

[5] = compound: CN(C)CC(=O)Nc1ccc2[nH]c(=O)c3ccccc3c2c1
In short: as §1

rosiglitazone = compound: CN(CCOC1=CC=C(C=C1)C[C@H]2C(=O)NC(=O)S2)C3=CC=CC=N3 (racemic) [rosiglitazone]
In short: as §1

[6] = compound: CN1C2=C(C3=C1C(=O)N(N=C3)CC4=CC(=CC=C4)N)SC(=C2)S(=O)C
In short: as §1

[7] = compound: CN1CCC(CNc2ccc3ncc(-c4cccc(OC(F)(F)F)c4)n3n2)CC1
In short: as §1

Measured: log2 fold change

RAD51 (UniProt Q06609)
Sequence of UniProt Q06609 (Q06609 whole entry, looked up): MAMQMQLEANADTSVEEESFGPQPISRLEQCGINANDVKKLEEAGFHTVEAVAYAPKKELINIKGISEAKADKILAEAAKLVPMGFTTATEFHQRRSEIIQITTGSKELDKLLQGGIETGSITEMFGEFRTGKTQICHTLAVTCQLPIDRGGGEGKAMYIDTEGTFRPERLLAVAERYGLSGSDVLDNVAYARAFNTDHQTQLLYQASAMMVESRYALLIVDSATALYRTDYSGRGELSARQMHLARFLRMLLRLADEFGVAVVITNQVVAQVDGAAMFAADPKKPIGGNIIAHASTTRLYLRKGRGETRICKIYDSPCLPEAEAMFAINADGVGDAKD
inactive: [1] 0.013 | volasertib 0.113 | [2] 0.026 | epoxomicin 0.157 | [3] -0.029 | [4] -0.011 | [5] -0.024 | rosiglitazone -0.016 | [6] -0.075 | [7] 0.051

RPS3 (UniProt P23396)
inactive: [1] 0.147 | volasertib 0.34 | [2] 0.011 | epoxomicin -0.125 | [3] 0.033 | [4] 0.125 | [5] -0.071 | rosiglitazone -0.064 | [6] 0.085 | [7] 0.045

SCAF8 isoform 2 (UniProt Q9UPN6)
inactive: [1] -0.065 | volasertib -0.27 | [2] 0.037 | epoxomicin 0.101 | [3] -0.003 | [4] 0.071 | [5] 0.1 | rosiglitazone 0.091 | [6] -0.045 | [7] 0.015

RSF1 (UniProt Q96T23)
inactive: [1] -0.138 | volasertib -0.358 | [2] 0.012 | epoxomicin 0.165 | [3] -0.097 | [4] -0.098 | [5] 0.141 | rosiglitazone 0.006 | [6] -0.008 | [7] -0.109

SETMAR (UniProt Q53H47)
inactive: [1] -0.071 | volasertib -0.045 | [2] 0.058 | epoxomicin 0.045 | [3] -0.047 | [4] 0.015 | [5] 0.012 | rosiglitazone 0.005 | [6] -0.045 | [7] 0.108

SEC31A (UniProt O94979)
inactive: [1] -0.035 | [2] 0.021 | epoxomicin 0.034 | [3] -0.044 | [4] 0.018 | [5] 0.046 | rosiglitazone 0.018 | [6] 0.051 | [7] -0.11
active: volasertib -0.354

SEH1L isoform 1 (UniProt Q96EE3)
Sequence of UniProt Q96EE3 (Q96EE3 whole entry, looked up): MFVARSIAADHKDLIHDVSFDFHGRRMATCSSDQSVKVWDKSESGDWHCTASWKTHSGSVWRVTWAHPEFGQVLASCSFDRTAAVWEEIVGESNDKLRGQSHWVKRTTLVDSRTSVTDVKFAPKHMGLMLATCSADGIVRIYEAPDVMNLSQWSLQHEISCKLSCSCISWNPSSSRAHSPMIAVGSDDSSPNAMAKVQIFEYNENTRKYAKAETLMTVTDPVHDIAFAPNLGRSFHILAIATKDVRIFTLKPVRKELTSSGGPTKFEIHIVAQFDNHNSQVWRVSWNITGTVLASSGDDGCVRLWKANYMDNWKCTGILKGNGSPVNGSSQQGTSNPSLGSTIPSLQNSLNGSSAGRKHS
inactive: [1] -0.044 | [2] -0.019 | epoxomicin -0.057 | [3] -0.009 | [4] -0.041 | [5] -0.013 | rosiglitazone -0.01 | [6] -0.054 | [7] 0.027
active: volasertib 0.466

SLC19A1 (UniProt P41440)
inactive: [1] 0.08 | volasertib 0.078 | [2] -0.062 | epoxomicin 0.087 | [3] 0.019 | [4] -0.047 | [5] 0.003 | rosiglitazone 0.019 | [6] -0.109 | [7] 0.172

ROCK1 (UniProt Q13464)
inactive: [1] -0.005 | volasertib -0.083 | [2] 0.005 | epoxomicin -0.011 | [3] 0.002 | [4] -0.05 | [5] -0.011 | rosiglitazone 0.042 | [6] 0.031 | [7] 0.096

RPS21 (UniProt P63220)
active: volasertib 0.238
inactive: [1] 0.089 | [2] -0.04 | epoxomicin 0.028 | [3] 0.028 | [4] 0.055 | [5] -0.045 | rosiglitazone -0.019 | [6] -0.004 | [7] 0.073

SCAF11 (UniProt Q99590)
inactive: [1] 0.145 | volasertib 0.153 | [2] -0.092 | epoxomicin -0.074 | [3] -0.007 | [4] 0.176 | [5] -0.142 | rosiglitazone -0.04 | [6] 0.148 | [7] 0.25

SH3GLB2 (UniProt Q9NR46)
inactive: [1] -0.148 | [2] 0.072 | epoxomicin 0.041 | [3] -0.058 | [4] -0.101 | [5] 0.033 | rosiglitazone 0.041 | [6] 0.016 | [7] -0.254
active: volasertib -0.378

SCYL3 isoform 2 (UniProt Q8IZE3)
active: volasertib -0.327
inactive: [1] -0.114 | [2] 0.047 | epoxomicin 0.058 | [3] 0.034 | [4] -0.101 | [5] -0.021 | rosiglitazone -0.012 | [6] -0.05 | [7] -0.015

RRP36 (UniProt Q96EU6)
Sequence of UniProt Q96EU6 (Q96EU6 whole entry, looked up): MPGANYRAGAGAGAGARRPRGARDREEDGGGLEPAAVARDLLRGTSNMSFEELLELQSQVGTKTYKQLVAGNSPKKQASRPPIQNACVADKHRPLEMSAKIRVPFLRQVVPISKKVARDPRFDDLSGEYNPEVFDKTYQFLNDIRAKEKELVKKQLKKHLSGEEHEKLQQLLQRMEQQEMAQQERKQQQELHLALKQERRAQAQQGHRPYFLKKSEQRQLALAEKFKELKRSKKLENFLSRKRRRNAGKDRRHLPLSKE
inactive: [1] 0.217 | volasertib 0.376 | [2] -0.028 | epoxomicin -0.203 | [3] 0.002 | [4] 0.201 | [5] -0.114 | rosiglitazone -0.25 | [6] 0.316 | [7] 0.288

RUFY1 (UniProt Q96T51)
inactive: [1] -0.145 | [2] 0.07 | epoxomicin -0.015 | [3] 0.009 | [4] 0.06 | [5] 0.033 | rosiglitazone 0.036 | [6] 0.032 | [7] -0.058
active: volasertib -0.355

RPRD1B (UniProt Q9NQG5)
Sequence of UniProt Q9NQG5 (Q9NQG5 whole entry, looked up): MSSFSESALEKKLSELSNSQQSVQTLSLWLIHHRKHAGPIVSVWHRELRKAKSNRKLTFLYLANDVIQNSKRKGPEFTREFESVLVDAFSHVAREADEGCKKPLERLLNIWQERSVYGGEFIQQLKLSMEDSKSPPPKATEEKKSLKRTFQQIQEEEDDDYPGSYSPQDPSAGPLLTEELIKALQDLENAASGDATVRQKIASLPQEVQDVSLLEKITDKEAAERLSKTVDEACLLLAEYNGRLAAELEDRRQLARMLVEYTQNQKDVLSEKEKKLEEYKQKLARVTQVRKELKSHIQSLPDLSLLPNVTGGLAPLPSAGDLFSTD
active: volasertib -0.245
inactive: [1] -0.057 | [2] 0.077 | epoxomicin 0.075 | [3] 0.009 | [4] -0.005 | [5] 0 | rosiglitazone 0.052 | [6] -0.059 | [7] -0.077

RAP1GDS1 isoform 5 (UniProt P52306)
inactive: [1] -0.018 | volasertib -0.27 | [2] 0.077 | epoxomicin 0 | [3] 0.01 | [4] -0.008 | [5] -0.017 | rosiglitazone 0.072 | [6] -0.012 | [7] -0.002

SIDT2 isoform 2 (UniProt Q8NBJ9)
Sequence of UniProt Q8NBJ9 (Q8NBJ9 whole entry, looked up): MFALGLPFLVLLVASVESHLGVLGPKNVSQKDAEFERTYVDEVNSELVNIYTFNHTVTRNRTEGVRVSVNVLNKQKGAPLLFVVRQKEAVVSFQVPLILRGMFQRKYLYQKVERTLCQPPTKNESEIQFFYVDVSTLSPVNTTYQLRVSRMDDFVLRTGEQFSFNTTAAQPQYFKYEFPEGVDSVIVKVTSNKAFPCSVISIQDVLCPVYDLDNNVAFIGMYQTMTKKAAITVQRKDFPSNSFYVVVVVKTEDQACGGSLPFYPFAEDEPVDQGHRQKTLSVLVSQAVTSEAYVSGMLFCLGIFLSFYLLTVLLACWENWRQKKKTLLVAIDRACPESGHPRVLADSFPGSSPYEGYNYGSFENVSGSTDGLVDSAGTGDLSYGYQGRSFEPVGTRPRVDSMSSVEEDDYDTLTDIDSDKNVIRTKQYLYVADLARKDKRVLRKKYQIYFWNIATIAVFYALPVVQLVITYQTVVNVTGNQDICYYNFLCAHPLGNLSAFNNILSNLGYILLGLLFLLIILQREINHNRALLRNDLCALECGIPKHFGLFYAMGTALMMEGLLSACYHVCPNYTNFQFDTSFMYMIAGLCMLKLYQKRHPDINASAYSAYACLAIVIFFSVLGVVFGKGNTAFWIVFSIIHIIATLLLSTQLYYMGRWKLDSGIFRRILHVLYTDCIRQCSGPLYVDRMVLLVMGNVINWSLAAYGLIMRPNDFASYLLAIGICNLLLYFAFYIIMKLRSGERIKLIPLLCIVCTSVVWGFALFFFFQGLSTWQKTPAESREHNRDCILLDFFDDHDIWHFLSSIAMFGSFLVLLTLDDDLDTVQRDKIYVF
inactive: [1] -0.035 | volasertib 0.055 | [2] -0.026 | epoxomicin 0.002 | [3] -0.014 | [4] 0.069 | [5] -0.041 | rosiglitazone 0.019 | [6] 0.024 | [7] -0.02

RALY (UniProt Q9UKM9)
inactive: [1] 0.113 | volasertib -0.05 | [2] 0.136 | epoxomicin -0.277 | [3] 0.012 | [4] 0.173 | [5] 0.001 | rosiglitazone -0.134 | [6] 0.358 | [7] 0.092

SHCBP1 (UniProt Q8NEM2)
Sequence of UniProt Q8NEM2 (Q8NEM2 whole entry, looked up): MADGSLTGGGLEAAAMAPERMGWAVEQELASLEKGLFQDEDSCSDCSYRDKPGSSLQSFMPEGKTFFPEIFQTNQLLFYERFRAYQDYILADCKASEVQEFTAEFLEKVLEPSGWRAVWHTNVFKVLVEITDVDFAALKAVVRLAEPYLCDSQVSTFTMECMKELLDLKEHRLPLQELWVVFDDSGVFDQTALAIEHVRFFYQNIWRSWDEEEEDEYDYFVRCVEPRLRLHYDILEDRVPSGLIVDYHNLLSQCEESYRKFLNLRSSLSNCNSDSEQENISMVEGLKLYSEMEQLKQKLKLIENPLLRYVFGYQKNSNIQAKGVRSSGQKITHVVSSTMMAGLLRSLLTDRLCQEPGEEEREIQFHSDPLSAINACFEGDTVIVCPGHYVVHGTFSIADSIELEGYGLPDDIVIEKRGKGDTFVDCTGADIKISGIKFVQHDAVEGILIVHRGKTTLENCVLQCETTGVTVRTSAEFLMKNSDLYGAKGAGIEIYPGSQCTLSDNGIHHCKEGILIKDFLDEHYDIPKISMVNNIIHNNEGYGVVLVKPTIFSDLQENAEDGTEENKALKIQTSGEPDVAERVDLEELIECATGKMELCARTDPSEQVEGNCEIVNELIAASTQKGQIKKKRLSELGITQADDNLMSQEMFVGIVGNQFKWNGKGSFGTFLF
inactive: [1] -0.013 | volasertib -0.052 | [2] 0.102 | epoxomicin -0.008 | [3] -0.084 | [4] 0.117 | [5] 0.111 | rosiglitazone -0.028 | [6] 0.056 | [7] -0.139

RB1 (UniProt P06400)
active: [7] -0.265
inactive: [1] 0.018 | volasertib 0.034 | [2] 0.016 | epoxomicin 0.041 | [3] -0.016 | [4] -0.05 | [5] 0.008 | rosiglitazone 0.009 | [6] -0.064

RNF187 (UniProt Q5TA31)
Sequence of UniProt Q5TA31 (Q5TA31 whole entry, looked up): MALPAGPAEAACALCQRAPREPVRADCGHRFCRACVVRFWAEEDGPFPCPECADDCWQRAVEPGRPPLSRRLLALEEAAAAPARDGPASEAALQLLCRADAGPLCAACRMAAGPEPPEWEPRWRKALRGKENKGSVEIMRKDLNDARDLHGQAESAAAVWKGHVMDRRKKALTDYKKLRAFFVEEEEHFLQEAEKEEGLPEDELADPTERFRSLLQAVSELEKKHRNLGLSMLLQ
inactive: [1] 0.155 | volasertib 0.074 | [2] 0.061 | epoxomicin 0.15 | [3] -0.061 | [4] 0.002 | [5] 0.24 | rosiglitazone 0.004 | [6] -0.104 | [7] -0.073

RPS27A (UniProt P62979)
inactive: [1] -0.061 | volasertib 0.36 | [2] 0.05 | epoxomicin -0.078 | [3] 0.021 | [4] 0.033 | [5] -0.153 | rosiglitazone -0.145 | [6] 0.155 | [7] 0.194

RRS1 (UniProt Q15050)
Sequence of UniProt Q15050 (Q15050 whole entry, looked up): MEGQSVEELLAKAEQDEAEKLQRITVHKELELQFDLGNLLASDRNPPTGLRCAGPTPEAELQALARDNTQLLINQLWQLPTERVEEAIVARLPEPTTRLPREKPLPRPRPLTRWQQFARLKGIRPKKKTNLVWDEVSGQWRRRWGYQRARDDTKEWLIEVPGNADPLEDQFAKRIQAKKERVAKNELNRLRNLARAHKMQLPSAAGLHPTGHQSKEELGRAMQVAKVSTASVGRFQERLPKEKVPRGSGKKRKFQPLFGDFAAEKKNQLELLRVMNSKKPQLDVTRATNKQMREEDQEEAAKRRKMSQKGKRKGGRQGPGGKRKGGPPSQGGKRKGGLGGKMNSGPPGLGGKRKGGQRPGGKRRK
inactive: [1] 0.291 | volasertib 0.286 | [2] 0.023 | epoxomicin -0.381 | [3] 0.051 | [4] 0.143 | [5] -0.029 | rosiglitazone -0.147 | [6] 0.28 | [7] 0.268

RPS4X (UniProt P62701)
inactive: [1] 0.173 | volasertib 0.419 | [2] 0.056 | epoxomicin -0.22 | [3] 0.032 | [4] 0.108 | [5] -0.089 | rosiglitazone -0.086 | [6] 0.177 | [7] 0.148

RPL31 (UniProt P62899)
inactive: [1] 0.212 | volasertib 0.457 | [2] 0.01 | epoxomicin -0.238 | [3] 0.036 | [4] 0.216 | [5] -0.108 | rosiglitazone -0.124 | [6] 0.251 | [7] 0.259

SCD (UniProt O00767)
inactive: [1] 0 | volasertib 0.009 | [2] -0.063 | epoxomicin 0.109 | [3] 0.103 | [4] 0.036 | [5] 0.008 | rosiglitazone -0.023 | [6] 0.025 | [7] 0.095

SACM1L (UniProt Q9NTJ5)
active: volasertib -0.534
inactive: [1] -0.193 | [2] -0.001 | epoxomicin 0.019 | [3] 0.029 | [4] -0.019 | [5] 0.033 | rosiglitazone 0.021 | [6] -0.076 | [7] 0.031

RBM25 (UniProt P49756)
inactive: [1] 0.024 | volasertib -0.239 | [2] -0.019 | epoxomicin 0.015 | [3] -0.104 | [4] 0.074 | [5] 0.041 | rosiglitazone -0.019 | [6] 0.086 | [7] -0.07

RARS2 (UniProt Q5T160)
Sequence of UniProt Q5T160 (Q5T160 whole entry, looked up): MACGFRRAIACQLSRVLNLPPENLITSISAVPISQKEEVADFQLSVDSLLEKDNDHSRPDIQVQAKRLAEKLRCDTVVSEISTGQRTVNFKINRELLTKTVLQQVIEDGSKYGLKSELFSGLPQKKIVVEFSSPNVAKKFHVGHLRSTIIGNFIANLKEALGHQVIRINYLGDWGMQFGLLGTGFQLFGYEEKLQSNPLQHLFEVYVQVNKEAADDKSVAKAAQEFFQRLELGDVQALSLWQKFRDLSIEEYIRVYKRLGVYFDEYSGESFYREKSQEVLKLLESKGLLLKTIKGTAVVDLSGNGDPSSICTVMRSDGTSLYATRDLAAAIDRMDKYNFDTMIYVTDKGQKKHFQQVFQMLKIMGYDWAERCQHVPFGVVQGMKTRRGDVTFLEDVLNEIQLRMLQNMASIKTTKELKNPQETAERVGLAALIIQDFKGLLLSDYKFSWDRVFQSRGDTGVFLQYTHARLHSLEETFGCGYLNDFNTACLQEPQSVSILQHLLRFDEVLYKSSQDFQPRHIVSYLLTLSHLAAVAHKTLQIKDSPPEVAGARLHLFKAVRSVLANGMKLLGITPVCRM
active: volasertib -0.238
inactive: [1] -0.121 | [2] -0.003 | epoxomicin 0.04 | [3] 0.013 | [4] -0.046 | [5] 0.026 | rosiglitazone 0.019 | [6] -0.065 | [7] -0.143

RRAGB (UniProt Q5VZM2)
inactive: [1] 0 | volasertib 0.011 | [2] -0.017 | epoxomicin 0.047 | [3] 0.015 | [4] -0.041 | [5] -0.027 | rosiglitazone -0.015 | [6] -0.022 | [7] -0.191

RCN3 (UniProt Q96D15)
inactive: [1] -0.033 | volasertib 0.053 | [2] -0.031 | epoxomicin -0.118 | [3] 0 | [4] -0.007 | [5] -0.019 | rosiglitazone 0.029 | [6] -0.03 | [7] -0.234

ROR2 (UniProt Q01974)
Sequence of UniProt Q01974 (Q01974 whole entry, looked up): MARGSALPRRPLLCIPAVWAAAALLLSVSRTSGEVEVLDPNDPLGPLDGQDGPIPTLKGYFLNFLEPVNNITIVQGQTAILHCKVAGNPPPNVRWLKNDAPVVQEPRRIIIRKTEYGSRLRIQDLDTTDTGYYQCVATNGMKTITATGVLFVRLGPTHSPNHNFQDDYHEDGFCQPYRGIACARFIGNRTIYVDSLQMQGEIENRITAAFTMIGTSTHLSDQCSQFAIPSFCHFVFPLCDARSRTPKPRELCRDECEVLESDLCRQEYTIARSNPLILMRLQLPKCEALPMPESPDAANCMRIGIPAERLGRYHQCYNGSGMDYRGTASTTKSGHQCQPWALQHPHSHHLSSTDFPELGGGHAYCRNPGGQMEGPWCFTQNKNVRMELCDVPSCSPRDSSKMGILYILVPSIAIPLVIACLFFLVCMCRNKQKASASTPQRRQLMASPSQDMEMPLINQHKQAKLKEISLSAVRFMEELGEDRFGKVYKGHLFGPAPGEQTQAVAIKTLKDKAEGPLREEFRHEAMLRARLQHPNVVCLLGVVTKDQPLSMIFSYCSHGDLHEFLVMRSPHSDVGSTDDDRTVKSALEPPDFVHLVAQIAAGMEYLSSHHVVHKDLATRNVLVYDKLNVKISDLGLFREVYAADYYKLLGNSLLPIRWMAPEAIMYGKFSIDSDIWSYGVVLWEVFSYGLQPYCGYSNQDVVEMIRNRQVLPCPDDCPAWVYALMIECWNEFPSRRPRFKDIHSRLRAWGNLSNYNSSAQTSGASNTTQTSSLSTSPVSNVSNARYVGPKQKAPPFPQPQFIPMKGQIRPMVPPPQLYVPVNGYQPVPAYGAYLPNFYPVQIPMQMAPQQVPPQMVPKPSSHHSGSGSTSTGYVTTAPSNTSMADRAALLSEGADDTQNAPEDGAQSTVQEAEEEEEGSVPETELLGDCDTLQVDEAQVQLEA
inactive: [1] -0.107 | volasertib -0.123 | [2] 0.129 | epoxomicin 0.035 | [3] -0.012 | [4] -0.015 | [5] -0.01 | rosiglitazone 0.036 | [6] -0.069 | [7] -0.089
